Most compounds without a hit are left out; they make up all but 1.6% or so of the library.
KCNQ2 enhance – KCNQ2 (rat) channel potentiation | O88943 | CHO-K1 KCNQ2, FluxOR thallium flux fluorescence; active compounds read high | B-score at 10 µM | 310,000 tested, 0.54% active | AID 2239;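 active = fluorescence ratio B-score at least 3 SD of library B-scores, with initial fluorescence B-score within 3 of them, cut at about 5.3 in these data; same plate scores as AID 2156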;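 note: B-score of peak minus minimum over baseline fluorescence ratio after K+ and Tl+ stimulus; positive B-score means potentiation of KCNQ2 with more thallium influx and brighter signal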
Target sequence (O88943 whole entry, looked up): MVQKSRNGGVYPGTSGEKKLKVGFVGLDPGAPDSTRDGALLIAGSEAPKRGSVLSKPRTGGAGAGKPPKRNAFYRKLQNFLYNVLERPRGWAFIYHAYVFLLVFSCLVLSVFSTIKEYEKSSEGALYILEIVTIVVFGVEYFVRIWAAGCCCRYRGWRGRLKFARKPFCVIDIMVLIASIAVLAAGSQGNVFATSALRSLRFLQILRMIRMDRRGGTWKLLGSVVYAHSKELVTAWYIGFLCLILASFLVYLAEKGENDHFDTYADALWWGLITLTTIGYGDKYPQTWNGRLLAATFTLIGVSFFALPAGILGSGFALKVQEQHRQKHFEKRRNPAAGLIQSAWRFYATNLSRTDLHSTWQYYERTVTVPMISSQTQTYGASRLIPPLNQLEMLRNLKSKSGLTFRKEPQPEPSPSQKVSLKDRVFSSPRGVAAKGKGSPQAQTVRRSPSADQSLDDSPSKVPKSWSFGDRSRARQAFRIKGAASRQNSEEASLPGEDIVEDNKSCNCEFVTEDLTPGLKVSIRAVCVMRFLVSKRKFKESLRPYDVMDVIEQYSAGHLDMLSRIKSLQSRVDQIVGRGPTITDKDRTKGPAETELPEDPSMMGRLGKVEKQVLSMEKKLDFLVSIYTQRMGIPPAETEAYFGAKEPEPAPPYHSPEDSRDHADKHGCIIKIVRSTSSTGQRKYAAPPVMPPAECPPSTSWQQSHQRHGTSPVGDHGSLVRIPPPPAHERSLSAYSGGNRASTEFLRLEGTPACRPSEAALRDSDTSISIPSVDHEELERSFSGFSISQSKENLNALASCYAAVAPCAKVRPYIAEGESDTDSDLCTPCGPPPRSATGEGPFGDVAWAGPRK
KCNQ2 inh – inhibitors of rat KCNQ2 potassium channel. O88943. CHO-K1 KCNQ2, FluxOR thallium flux, 20 min; active compounds read low. B-score at 10 µM. 310,000 tested, 1.1% active. AID 2156;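 active = fluorescence ratio B-score at most minus 3 library SDs, with starting brightness B-score within 2 library SDs, cut at about -5.5 in these data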
Starred values were filed as active, the others as inactive; i = inactive; x = no result given.

SMILES	KCNQ2 enhance	KCNQ2 inh
CCC1=NN(C(=O)c2ccc(Br)cc2)C(O)(c2ccccc2)C1 (configuration not stated)	6.04*	i
CCN(Cc1ccncc1)C(=O)c1cc(COc2c(C)cccc2C)on1	x	i
CCOC(=O)c1cccnc1NC(=O)c1ccccc1	x	i
O=C(COc1ccc2c3c(c(=O)oc2c1)CCCC3)NCCCn1ccnc1	x	i
COc1ccc(C(=O)NC(=S)Nc2ccccc2N2CCOCC2)cc1Br	x	i
Cc1ccc(CSc2nnc(-c3ccc(NS(=O)(=O)c4ccccc4)cc3)o2)cc1	x	i
CCOc1cc(CNc2ccccc2)cc(Br)c1OCC(=O)NC(C)(C)C	-5.94	-5.94*
O=C(NCc1ccc2c(c1)OCO2)c1ccc2c(c1)N(Cc1c(F)cccc1Cl)C(=O)CS2	8.68*	i
COc1ccccc1N1CCN(C(=O)c2oc3ccc(F)cc3c2C)CC1	-6.53	-6.53*
C(=C\c1ccccc1)/CSc1nnc(-c2ccccc2)n1Cc1ccco1	-5.93	-5.93*
CCCCn1c(N)c(N(CCOC)C(=O)CCS(=O)(=O)c2ccc(Cl)cc2)c(=O)[nH]c1=O	0.26	i
COc1cc(-c2cc(C(=O)Nc3nc4ccccc4s3)c3ccccc3n2)cc(OC)c1OC	x	i
Cc1nn(C)cc1NC(=O)CC12CC3CC(CC(C3)C1)C2	2.06	i
C/C=C/c1ccc(OCC(=O)Nc2cc(S(=O)(=O)N3CCOCC3)ccc2N2CCCC2)c(OC)c1	0.19	i
Cc1ccc(C)c(NC(=S)/C(=C(\[O-])c2ccc(Cl)s2)[n+]2ccccc2)c1	0.75	i
Cc1cc2c3ccccc3ncn2n1	x	i
CCOc1ccc(NC(=S)N2CCC(C(O)(c3ccccc3)c3ccccc3)CC2)cc1	6.52*	i
CC(C)C(=O)Nc1nnc(S(=O)(=O)N(C)c2ccc(Cl)cc2)s1	x	i
CC(C)Oc1cccc(C(=O)C2CCCN(Cc3ccc(Oc4ncccn4)cc3)C2)c1 (configuration not stated)	-7.77	-7.77*
Cc1ccc(-c2cnc(C3CC3)o2)cc1S(=O)(=O)Nc1ccccc1	x	i
CCC(=O)N(Cc1cc2ccc(C)cc2[nH]c1=O)c1ccccc1OC	0.9	i
COc1cccc2c1OC1(C)CC2NC(=O)N1c1cccc(C(=O)Nc2ccc3c(c2)OCCO3)c1 (configuration not stated)	-6.72	-6.72*
COC(=O)c1ccccc1Oc1ccc(NC(=O)CCCl)cc1	0.06	i
O=C(NCCN1CCCC1)c1ccc2c(=O)n(CCc3ccccc3)c(=O)[nH]c2c1	-6.03	-6.03*
COc1ccc(N2CCN(c3nc4ccccc4n3CC(=O)c3ccccc3)CC2)cc1	-6.28	-6.28*
SMILES	KCNQ2 enhance	KCNQ2 inh
CCOC(=O)C1CCN(Cc2cc(Cl)c3ccccc3c2O)CC1	x	i
O=C1c2cccc3c([N+](=O)[O-])ccc(c23)C(=O)N1c1ccc(Cl)cn1	-7.02	-7.02*
CCC(C)(C)n1nnnc1C(c1cccc(C#N)c1)N1CCN(c2cc(C)ccc2C)CC1 (configuration not stated)	-5.84	-5.84*
Cc1occc1C(=O)N1CCN(C(c2ccccc2)c2ccccc2)CC1	-6.44	-6.44*
CC(C)(C)OC(=O)[C@H]1[C@H](c2ccc([N+](=O)[O-])cc2)C2(C(=O)c3ccccc3C2=O)C2c3ccccc3C=NN21 (some centres not stated)	-6.09	-6.09*
COCC(=O)Oc1c(Sc2ccccc2[N+](=O)[O-])c(C)nn1C(C)(C)C	x	i
CCS(=O)(=O)c1cc([N+](=O)[O-])c(Sc2ccccc2NC(C)=O)s1	x	i
CCOC(=O)C1(c2ccccc2)NC(c2ccccc2C)C2C(=O)N(c3ccc4c(c3)OCO4)C(=O)C21 (configuration not stated)	-6.96	-6.96*
O=C1CC(NS(=O)(=O)c2ccc(F)cc2)CN1c1ccc2c(c1)OCCO2 (configuration not stated)	1.58	i
COc1cc([N+](=O)[O-])ccc1NC(=O)NCC1CCN(Cc2ccc(Cl)cc2)CC1	-6.13	-6.13*
COc1ccc2nc(-n3c(C)ccc3C)sc2c1	0.47	i
Cc1sc(N)nc1-c1c(C)n(C)c2ccccc12	0.88	i
CCOC(=O)c1c(N2C(=O)Nc3ccccc3N2O)n[nH]c1-c1cccc(Cl)c1	10.2*	i
COc1cccc(OCC(O)CN2CCc3ccccc3C2)c1 (configuration not stated)	0.35	i
N#CCCn1cc(C(=O)N2CCOCC2)c(-c2ccc3c(c2)OCCO3)n1	x	i
O=C(NS(=O)(=O)Oc1ccc(F)c(Cl)c1)OC[C@@H]1CCCN2CCCCC12 (some centres not stated)	0.77	i
CC(=O)C1=C(C)Nc2ncnn2C1c1cccc(Br)c1 (configuration not stated)	0.01	i
COc1ccccc1C1CN(c2ccc(F)cc2F)N=C1c1cccs1 (configuration not stated)	-7.77	-7.77*
CCC1Nc2ncnc(N3CCN(c4ccccc4)CC3)c2N(Cc2ccc(Br)cc2)C1=O (configuration not stated)	x	i
CCN(C(=O)COC(=O)c1ccc(Cl)cc1N)C1CCCCC1	-6.4	-6.4*
Cc1cc(C)c(C#N)c(OCC(=O)c2ccccc2)n1	0.86	i
Cn1c(=O)c2sc3c(c2n(CC(=O)Nc2ccccc2)c1=O)COC(C)(C)C3	1.13	i
CC(=O)N1CC=CC1(CC(C)C)C(=O)NCCc1c[nH]c2ccccc12 (configuration not stated)	0.88	i
Cc1ccc(-n2c(-c3ccccc3)c[n+]3c2CCc2ccccc2-3)c(C)c1	x	i
CCN(Cc1ccccc1)S(=O)(=O)c1cc(C(=O)NC2CCCCCC2)ccc1OC	-6.78	-6.78*
SMILES	KCNQ2 enhance	KCNQ2 inh
Cc1ccccc1CN1CCC(n2nccc2NC(=O)CCCc2ccccc2)CC1	0.07	i
Cc1sc(NC(=O)c2ccco2)c(C(=O)c2ccc(Cl)cc2)c1C	x	i
CCn1c(=O)c(C(=O)NCCc2ccc(Cl)cc2)c(O)c2ccccc21	1.22	i
O=C(N/N=C/C(Br)=C/c1ccccc1)c1cnccn1	1.67	i
COc1cccc(/C=C/C(=O)NCc2cn3cc(Cl)ccc3n2)c1OC	x	i
Cn1nc(-c2ccccc2)c(C#N)c1Sc1cccc(Cl)c1	-8.14	-8.14*
Cc1cc(C)c(-c2c(O)c3cccnc3n(C)c2=O)c(C)c1	0.58	i
COc1ccc(Nc2nc3ccccc3nc2-n2nc(C)cc2C)cc1	x	i
CC(C)CC(COCc1ccc(F)cc1)N1CCN(C(=O)c2cccc(C(F)(F)F)c2)CCC1=O (configuration not stated)	-6.06	-6.06*
Cc1ccc(C(C)NC(=O)c2cccs2)cc1 (configuration not stated)	1.82	i
Cc1ccc([N+](=O)[O-])cc1N(CC(=O)Nc1ccc(S(=O)(=O)Nc2cccc(C(F)(F)F)c2)cc1)S(C)(=O)=O	x	i
N#CCCN(C(=O)COC(=O)C1CCN(S(=O)(=O)c2ccc3c(c2)OCCO3)CC1)c1ccccc1	x	i
CC(=O)Nc1ccc(NC(=O)CSc2nc(N)c(NC(=O)c3ccco3)c(=O)[nH]2)cc1	0.05	i
COc1ccc2nc(/N=C/c3c(C)[nH]n(-c4ccc(C)cc4)c3=O)sc2c1	21.1*	i
CC(C)c1nc2oc3c(=O)[nH]cnc3c2c2c1COC(C)(C)C2	x	i
COc1cccc(NC(=O)COC(=O)Cc2ccc(Cl)cc2)c1	0.88	i
COc1ccccc1/C=C/C(=O)NCCc1ccccn1	2.27	i
CCC(C)(C)NC(=O)c1ccc2c(c1)N(CC(=O)NC1CCCC1)C(=O)C(C)(C)O2	x	i
Cc1ccc(C(=O)N/N=c2\sc3ccccc3n2C)cc1	12.5*	i
COc1cc2c(cc1NC(=O)COC(=O)/C=C/c1ccc([N+](=O)[O-])cc1)oc1ccccc12	x	i
c1ccc(OCCCCN2CCCCC2)cc1	x	i
COC(=O)c1ccc([C@H](NC(=O)c2ccco2)[C@]2(C)C[C@H]2C2CCCCC2)cc1	-5.98	-5.98*
CC(C)(C)OC(=O)N1CCC[C@H]1c1nnc(SC/C=C/c2ccccc2)o1	x	i
CSCCC(NC(=O)c1ccco1)C(=O)Nc1ccc(C)c(S(=O)(=O)N2CCOCC2)c1 (configuration not stated)	x	i

High-throughput results as filed in PubChem.
